Here are results for 39 compounds from PubChem BioAssay (Tox21).

Results filed as inconclusive are left out. A call without a number means that no potency is given here. Activity calls are given as the source filed them. The call rests on the fitted dose curve.

Tested on in one experiment: not listed separately
As to the kind of experiment: p53 small molecule agonists, cell-based qHTS assay: qHTS cell viability counter screen (AID 1963581). Further: nearly all actives have a fitted effect of over 45% in size. Conditions: p53RE-bla HCT-116 viability, ATP luminescence, 16 h; series mostly up to 66 µM. The method, boiled down:
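Viability was counter-screened in parallel with the p53 agonist reporter by measuring intracellular ATP luminescence in the same HCT-116 p53RE-bla wells after 16 h compound treatment at 37 C.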
Background: Quantitative high-throughput screening tests each substance at several concentrations.
Turning to `ClCBr`, the Potency result is “inactive”.

Regarding `O=C1CN=C(c2ccccc2)c2cc([N+](=O)[O-])ccc2N1`, the Potency result is “inactive”.

With `C#CC(C)(C)O`, the Potency entry was “inactive”.

Take `Brc1cccc(-c2ccccc2)c1`: the Potency result is “inactive”.

On to `CC[N+]1(CCOC(=O)C(O)(c2ccccc2)c2ccccc2)CCCCC1`, for which the Potency result is “inactive”.

`CCCCOC(=O)c1ccccc1N`: the Potency result was “inactive”.

Turning to `ClCCCCBr`, the Potency result is “inactive”.

Take `O=S(=O)(Cl)c1ccccc1`: the Potency entry is “inactive”.

Take `CC(C)CC(N(C)C)C1(c2ccc(Cl)cc2)CCC1` (stereo unspecified): the Potency result was “inactive”.

As for `C[N+]1(CCC(C(N)=O)(c2ccccc2)c2ccccc2)CCCCC1`, the Potency result was “inactive”.

`Nc1ccc([N+](=O)[O-])cc1[N+](=O)[O-]`: the Potency result was “inactive”.

On to `ClCCCCCCCl`, for which the Potency result was “inactive”.

`CCNc1nc(NC(C)C(C)C)nc(SC)n1` (stereo unspecified): the Potency result was “inactive”.

As for `CC(C)CC(C)Nc1ccc(Nc2ccccc2)cc1` (stereo unspecified), the Potency result was “inactive”.

Turning to `CC1(C)COP(Oc2ccccc2)OC1`, the Potency entry was “inactive”.

As to `C[C@H](N)C(=O)c1ccccc1`, the Potency entry was “inactive”.

Take `O=C1OC(=O)C2C1C1(Cl)C(Cl)=C(Cl)C2(Cl)C1(Cl)Cl` (stereo unspecified): the Potency entry is “inactive”.

As for `Nc1cc2c3c(c1)C(c1ccccc1)=N[C@@H](NC(=O)c1cccnc1)C(=O)N3CC2`, the Potency entry was “inactive”.

In the case of `O=C(Nc1ccc(F)cc1F)c1cccnc1Oc1cccc(C(F)(F)F)c1`, the Potency result was “inactive”.

As for `CC(C)C(Br)C(=O)NC(N)=O` (stereo unspecified), the Potency result is “inactive”.

Regarding `CCC1(c2cccc(O)c2)CCCCN(C)C1` (stereo unspecified), the Potency entry was “inactive”.

Turning to `Fc1ccc(C2(Cn3cncn3)OC2c2ccccc2Cl)cc1` (stereo unspecified), the Potency entry is “inactive”.

`O=C(O)[C@H](O)[C@@H](O)C(=O)O`: the Potency result was “inactive”.

For the compound `CN1C(=O)COc2c(C(=O)NC3CN4CCC3CC4)cc(Cl)cc21` (stereo unspecified), the Potency result is “inactive”.

Turning to `COc1c2c(cc3c1OCO3)CCN(C)C2`, the Potency entry was “inactive”.

On to `O=[N+]([O-])c1cc(Cl)c(Cl)cc1Cl`, for which the Potency entry was “inactive”.

As to `ClC(Cl)C(Cl)(Cl)Cl`, the Potency result is “inactive”.

As to `c1ccc(Nc2ccc(Nc3ccccc3)cc2)cc1`, the Potency result is “inactive”.

As for `Cc1cnc2c(C(=O)O)c(Cl)ccc2c1`, the Potency result was “inactive”.

Take `Cc1ccn2nc(S(=O)(=O)Nc3c(F)cccc3F)nc2n1`: the Potency entry was “inactive”.

Turning to `CCCCC(CC)COP(=O)(Oc1ccccc1)Oc1ccccc1` (stereo unspecified), the Potency result was “inactive”.

Take `C[C@]12CC[C@@H]3c4ccc(OC(=O)N(CCCl)CCCl)cc4CC[C@H]3[C@@H]1CC[C@@H]2O`: the Potency entry is “inactive”.

Turning to `CC(C)(N)Cc1ccc(Cl)cc1`, the Potency result was “inactive”.

`N#Cc1c2ccccc2cc2ccccc12`: the Potency entry was “inactive”.

For the compound `C=CC(=O)OCC`, the Potency result was “inactive”.

Take `CNC(=O)O/N=C(\C)C(C)S(C)(=O)=O` (stereo unspecified): the Potency entry was “inactive”.

Take `Cc1ccc2cc3c(ccc4ccccc43)c3c2c1CC3`: the Potency entry is “inactive”.

For a further experiment, the target named is 5-hydroxytryptamine receptor 2A (Homo sapiens) (UniProt P28223). The experiment in a line: 5-hydroxytryptamine receptor 2A (HTR2A) small molecule antagonists, cell-based qHTS assay (AID 1963586). Further: nearly all actives have a fitted effect of over 45% in size. Further: potency means the concentration at half of the fitted maximal effect. The settings on record: HTR2A-CHO cells, DOI-induced calcium flux, fluorescence; series mostly up to 61.5 µM. Summed up: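 CHO cells stably expressing human HTR2A were plated for 18 h at 37 C, then loaded with calcium dye for 1 h. Compounds were preincubated 5 min at room temperature before DOI (4 nM solution) was added. Kinetic fluorescence was read for 3 min.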
Sequence of 5-hydroxytryptamine receptor 2A (Homo sapiens) (P28223 whole entry, looked up): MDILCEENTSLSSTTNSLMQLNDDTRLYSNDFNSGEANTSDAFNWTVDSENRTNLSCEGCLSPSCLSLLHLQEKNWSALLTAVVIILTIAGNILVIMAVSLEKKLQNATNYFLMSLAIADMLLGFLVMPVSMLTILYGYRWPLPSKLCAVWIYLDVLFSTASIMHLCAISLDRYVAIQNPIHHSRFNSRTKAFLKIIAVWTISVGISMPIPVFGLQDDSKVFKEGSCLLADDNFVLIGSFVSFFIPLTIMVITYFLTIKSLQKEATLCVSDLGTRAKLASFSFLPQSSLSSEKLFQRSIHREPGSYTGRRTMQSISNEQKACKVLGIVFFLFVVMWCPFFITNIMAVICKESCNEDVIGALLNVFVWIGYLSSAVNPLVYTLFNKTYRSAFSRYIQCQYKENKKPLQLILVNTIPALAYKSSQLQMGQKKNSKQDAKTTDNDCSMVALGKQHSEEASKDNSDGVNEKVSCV
With `Brc1cccc(-c2ccccc2)c1`, the Potency entry was “inactive”.

Turning to `CCCCOC(=O)c1ccccc1N`, the Potency entry is “inactive”.

As to `ClCCCCBr`, the Potency result is “inactive”.

On to `O=S(=O)(Cl)c1ccccc1`, for which the Potency result was “inactive”.

In the case of `C[N+]1(CCC(C(N)=O)(c2ccccc2)c2ccccc2)CCCCC1`, the Potency entry is “inactive”.

Consider `ClCCCCCCCl`, for which the Potency result is “inactive”.

`CCNc1nc(NC(C)C(C)C)nc(SC)n1` (stereo unspecified): the Potency result is “inactive”.

As for `CNC(=O)O/N=C(\C)SC`, the Potency result is “inactive”.

For `C[C@H](N)C(=O)c1ccccc1`, the Potency result is “inactive”.

With `Nc1cc2c3c(c1)C(c1ccccc1)=N[C@@H](NC(=O)c1cccnc1)C(=O)N3CC2`, the Potency entry is “inactive”.

For `Fc1ccc(C2(Cn3cncn3)OC2c2ccccc2Cl)cc1` (stereo unspecified), the Potency result was “inactive”.

Take `O=C(O)[C@H](O)[C@@H](O)C(=O)O`: the Potency result was “inactive”.

Consider `COc1c2c(cc3c1OCO3)CCN(C)C2`, for which the Potency is 16.3 µM (active).

With `O=[N+]([O-])c1cc(Cl)c(Cl)cc1Cl`, the Potency entry is “inactive”.

Consider `ClC(Cl)C(Cl)(Cl)Cl`, for which the Potency result was “inactive”.

For `Cc1cnc2c(C(=O)O)c(Cl)ccc2c1`, the Potency entry was “inactive”.

In the case of `Cc1ccn2nc(S(=O)(=O)Nc3c(F)cccc3F)nc2n1`, the Potency result is “inactive”.

Regarding `CCCCC(CC)COP(=O)(Oc1ccccc1)Oc1ccccc1` (stereo unspecified), the Potency result was “inactive”.

As for `C[C@]12CC[C@@H]3c4ccc(OC(=O)N(CCCl)CCCl)cc4CC[C@H]3[C@@H]1CC[C@@H]2O`, the Potency entry is “inactive”.

On to `N#Cc1c2ccccc2cc2ccccc12`, for which the Potency result is “inactive”.

With `N#Cc1c[nH]cc1-c1cccc2c1OC(F)(F)O2`, the Potency result was “inactive”.

Take `C=CC(=O)OCC`: the Potency result was “inactive”.

As for `CNC(=O)O/N=C(\C)C(C)S(C)(=O)=O` (stereo unspecified), the Potency result is “inactive”.

The next experiment has the same target. The experiment in a line: 5-hydroxytryptamine receptor 2A (HTR2A) small molecule agonists, cell-based qHTS assay (AID 1963587). Further: nearly all actives have a fitted effect of over 30% in size. Further: potency means the concentration at half of the fitted maximal effect. The settings on record: HTR2A-CHO cells, calcium flux fluorescence, agonist mode; series mostly up to 76.8 µM. The method, boiled down:
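Kinetic calcium-flux fluorescence (2 min, 1 sec intervals) after compound addition in agonist mode. HTR2A-CHO cells were cultured 18 h, then dye-loaded 1 h at 37 C.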
For `ClCBr`, the Potency entry was “inactive”.

In the case of `C#CC(C)(C)O`, the Potency result was “inactive”.

In the case of `CCCCOC(=O)c1ccccc1N`, the Potency entry was “inactive”.

For the compound `C[N+]1(CCC(C(N)=O)(c2ccccc2)c2ccccc2)CCCCC1`, the Potency entry is “inactive”.

With `Nc1ccc([N+](=O)[O-])cc1[N+](=O)[O-]`, the Potency entry is “inactive”.

With `CC(C)CC(C)Nc1ccc(Nc2ccccc2)cc1` (stereo unspecified), the Potency result is “inactive”.

On to `CC1(C)COP(Oc2ccccc2)OC1`, for which the Potency entry is “inactive”.

Turning to `CNC(=O)O/N=C(\C)SC`, the Potency result is “inactive”.

Turning to `C[C@H](N)C(=O)c1ccccc1`, the Potency entry is “inactive”.

On to `O=C1OC(=O)C2C1C1(Cl)C(Cl)=C(Cl)C2(Cl)C1(Cl)Cl` (stereo unspecified), for which the Potency entry is “inactive”.

Regarding `Nc1cc2c3c(c1)C(c1ccccc1)=N[C@@H](NC(=O)c1cccnc1)C(=O)N3CC2`, the Potency result was “inactive”.

Turning to `O=C(Nc1ccc(F)cc1F)c1cccnc1Oc1cccc(C(F)(F)F)c1`, the Potency result was “inactive”.

Consider `CCC1(c2cccc(O)c2)CCCCN(C)C1` (stereo unspecified), for which the Potency result is “inactive”.

For the compound `Fc1ccc(C2(Cn3cncn3)OC2c2ccccc2Cl)cc1` (stereo unspecified), the Potency entry was “inactive”.

Take `O=C(O)[C@H](O)[C@@H](O)C(=O)O`: the Potency result was “inactive”.

As to `COc1c2c(cc3c1OCO3)CCN(C)C2`, the Potency was 1.2 µM (active).

In the case of `ClC(Cl)C(Cl)(Cl)Cl`, the Potency entry was “inactive”.

Take `CCCCC(CC)COP(=O)(Oc1ccccc1)Oc1ccccc1` (stereo unspecified): the Potency entry is “inactive”.

Regarding `C[C@]12CC[C@@H]3c4ccc(OC(=O)N(CCCl)CCCl)cc4CC[C@H]3[C@@H]1CC[C@@H]2O`, the Potency result is “inactive”.

Turning to `C=CC(=O)OCC`, the Potency entry is “inactive”.

In the case of `CNC(=O)O/N=C(\C)C(C)S(C)(=O)=O` (stereo unspecified), the Potency entry was “inactive”.
